Measured values as given in PubChem BioAssay AID1259349 (Broad Institute, 2017).
Values joined by “and” are separate entries in the source; they are usually repeats but may differ in a detail not shown here. Identical values can stand only once. Hit rate of the full screen: of about 17,000 compounds, about 1,100 (6.5%) were called active.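 Rule for the calls: active = z-score of -3 or lower, meaning strong loss of probe binding signal; inactive = the rest.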 Only a selection was taken, and actives are over-represented in it overall. More than one record can exist for a structure, and the calls need not agree.

What follows are compounds tested against Insulin-degrading enzyme (Homo sapiens) (UniProt P14735) (assay: exo-site inhibitors of human IDE, primary screen, biochemical, fluorescence anisotropy, probe displacement (AID 1259349;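 note: His-tagged human IDE residues 42-1019 made in E. coli with 30 nM FL-6b probe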)). Settings: purified IDE, FL-6b probe fluorescence polarization; at 20 µM; stronger effect = lower value.
Insulin-degrading enzyme (Homo sapiens), sequence (P14735 42-1019 limits assumed): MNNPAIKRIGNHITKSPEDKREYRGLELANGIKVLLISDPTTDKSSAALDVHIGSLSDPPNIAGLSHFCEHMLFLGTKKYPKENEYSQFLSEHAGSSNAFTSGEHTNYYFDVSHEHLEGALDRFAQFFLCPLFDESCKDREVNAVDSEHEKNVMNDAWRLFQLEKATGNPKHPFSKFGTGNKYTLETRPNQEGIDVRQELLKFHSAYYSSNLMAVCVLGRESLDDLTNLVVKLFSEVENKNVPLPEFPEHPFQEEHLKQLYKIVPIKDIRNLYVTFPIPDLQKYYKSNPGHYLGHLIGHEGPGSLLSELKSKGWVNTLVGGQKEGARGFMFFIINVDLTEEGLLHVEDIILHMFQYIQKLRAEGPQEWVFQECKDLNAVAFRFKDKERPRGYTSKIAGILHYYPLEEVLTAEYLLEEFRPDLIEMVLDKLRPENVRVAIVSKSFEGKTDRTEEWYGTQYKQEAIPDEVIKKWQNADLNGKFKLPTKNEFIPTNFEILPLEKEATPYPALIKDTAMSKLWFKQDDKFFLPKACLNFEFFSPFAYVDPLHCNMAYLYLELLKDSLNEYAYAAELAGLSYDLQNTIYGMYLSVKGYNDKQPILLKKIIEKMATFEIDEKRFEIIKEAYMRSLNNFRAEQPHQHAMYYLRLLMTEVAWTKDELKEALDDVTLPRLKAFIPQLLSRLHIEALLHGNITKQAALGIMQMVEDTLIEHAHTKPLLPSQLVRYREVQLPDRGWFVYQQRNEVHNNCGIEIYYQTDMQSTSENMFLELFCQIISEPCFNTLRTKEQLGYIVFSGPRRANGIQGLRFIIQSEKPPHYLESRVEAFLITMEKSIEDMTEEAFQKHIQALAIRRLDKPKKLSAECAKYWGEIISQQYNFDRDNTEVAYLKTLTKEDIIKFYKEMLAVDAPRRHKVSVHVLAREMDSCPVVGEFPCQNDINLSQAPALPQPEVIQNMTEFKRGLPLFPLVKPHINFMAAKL

SMILES	z-score
Cc1cccc(-c2ccc([C@@H]3[C@H]4CN(C(=O)c5ccccc5)CC(=O)N4[C@H]3CO)cc2)c1	-8.7 (active)
O=C(Cc1ccccn1)N1CC(=O)N2[C@H](C1)[C@@H](c1ccc(-c3ccccc3)cc1)[C@@H]2CO	-6.31 (active)
Cc1ccc(-c2ccc([C@H]3[C@H]4CN(S(=O)(=O)c5cccc(F)c5)CC(=O)N4[C@H]3CO)cc2)cc1	1.96 (inactive)
COc1cccc(S(=O)(=O)N2CCCCN3[C@H](C2)[C@@H](c2ccc(C4=CCCCC4)cc2)[C@@H]3CO)c1	2.68 (inactive)
CC(=O)NC[C@H]1[C@@H](c2ccc(C#CC(C)C)cc2)[C@@H](CO)N1Cc1ccccn1	-1.78 (inactive)
CN(C)C(=O)c1cccc(-c2ccc([C@H]3[C@@H](CO)N4C(=O)CN(C(=O)C5CC5)C[C@@H]34)cc2)c1	3.52 (inactive)
Cc1noc(C)c1S(=O)(=O)N(C)C[C@H]1Oc2ccc(N(C)C)cc2C(=O)N([C@H](C)CO)C[C@@H]1C	-1.17 (inactive)
O=C(c1cccc(F)c1)N1CC(=O)N2[C@H](C1)[C@@H](c1ccc(C#Cc3ccc(F)cc3)cc1)[C@@H]2CO	2.4 (inactive)
O=C(c1ccccc1)N1CC(=O)N2[C@@H](CO)[C@H](c3ccc(C#CCC4CCCC4)cc3)[C@@H]2C1	0.717 (inactive)
O=C(c1cccc(F)c1)N1CCCCN2[C@@H](CO)[C@H](c3ccc(-c4cncnc4)cc3)[C@@H]2C1	1.94 (inactive)
CCC(=O)N1CC[C@H]2[C@@H]1c1cc(-c3ccc(C#N)cc3)ccc1N(C)[C@H]2CO	-0.903 (inactive)
Cc1ccc(S(=O)(=O)Nc2ccc3c(c2)C(=O)N([C@H](C)CO)C[C@@H](C)[C@H](CN(C)S(=O)(=O)c2cccs2)OCCCC[C@@H](C)O3)cc1	-0.652 (inactive)
N#Cc1cccc(-c2ccc(C3[C@@H]4CNC[C@H]3N4)cc2)c1 (stereo not given in full)	-0.64 (inactive)
CCS(=O)(=O)N1CCCCN2[C@@H](CO)[C@@H](c3ccc(-c4ccccc4)cc3)[C@@H]2C1	-3.06 (active)
O=C(c1cccc(F)c1)N1CCCCN2[C@H](CO)[C@H](c3ccc(C#CC4(O)CCCC4)cc3)[C@H]2C1	0.958 (inactive)
COCC#Cc1ccc([C@@H]2[C@@H](CO)N3CCCCN(C(=O)COC)C[C@@H]23)cc1	1.49 (inactive)
CCc1sc(N2[C@@H](C#N)[C@@H](c3ccccc3-c3ccccc3)[C@@H]2CO)nc1C	1.04 (inactive)
COc1ccc(C#Cc2ccc([C@H]3[C@@H](CO)N4CCCCN(C(=O)Nc5ccccc5)C[C@H]34)cc2)cc1	4.38 (inactive)
Cn1cnc(S(=O)(=O)N2C[C@@H]3N[C@H](C2)C3c2ccc(/C=C/c3ccccc3)cc2)c1 (stereo not given in full)	-1.85 (inactive) and -5.13 (active)
O=C1NCCCOCc2cn(nn2)CC[C@@H]1Cc1ccc(-c2ccccc2)cc1	-0.0302 (inactive)
O=C(C1CCC1)N1CCCCN2[C@H](CO)[C@H](c3ccc(-c4ccncc4)cc3)[C@@H]2C1	-0.182 (inactive)
O=C(c1ccccc1F)N1CC(=O)N2[C@H](CO)[C@@H](c3ccc(-c4cccnc4)cc3)[C@H]2C1	-0.211 (inactive)
CCCC#Cc1ccc([C@H]2[C@H]3CN(Cc4cncnc4)CCCCN3[C@H]2CO)cc1	1.82 (inactive)
C[C@@H](O)C#Cc1ccc([C@H]2[C@H](CO)N3CCCCN(C(=O)c4ccc5c(c4)OCO5)C[C@@H]23)cc1	-0.442 (inactive)

SMILES	z-score
COc1ccc(NC(=O)N2CC(=O)N3[C@H](CO)[C@@H](c4ccc(C#CCC5CCCC5)cc4)[C@H]3C2)cc1	2.81 (inactive)
C[C@H](CO)N1C[C@H](C)[C@H](CN(C)C(=O)Nc2cccc(Cl)c2Cl)OCc2ccccc2-c2ccccc2C1=O	-1.18 (inactive)
CCCNC(=O)N1[C@H](C#N)[C@@H](c2ccc(C3=CCCC3)cc2)[C@H]1CO	0.0932 (inactive)
COc1cccc(-c2ccc([C@@H]3[C@@H](CO)N(C(=O)c4ccccn4)[C@H]3C#N)cc2)c1	-6.41 (active)
COc1ccc(-c2ccc(C3[C@@H]4CN(S(=O)(=O)c5cn(C)cn5)C[C@H]3N4)cc2)cc1 (stereo not given in full)	2.29 (inactive)
COc1cccc(-c2ccc([C@@H]3[C@@H](C#N)N(C(=O)c4ccccn4)[C@H]3CO)cc2)c1	-4.27 (active)
O=C(C1CC1)N1CCCCN2[C@H](C1)[C@@H](c1ccc(-c3cccc(F)c3)cc1)[C@@H]2CO	-3.66 (active)
Cc1ccc(-c2ccc(C3[C@H]4CNC[C@@H]3N4S(=O)(=O)c3ccccc3C)cc2)cc1 (stereo not given in full)	1.05 (inactive) and 2.8 (inactive)
CC(=O)N(C)C[C@@H]1[C@@H](c2ccc(-c3ccccc3F)cc2)[C@@H](CO)N1C(C)=O	2.54 (inactive)
Cc1ccccc1-c1ccc(C2[C@@H]3CN(C(=O)C4CCCCC4)C[C@H]2N3)cc1 (stereo not given in full)	1.9 (inactive) and -13.9 (active)
O=C(C1CC1)N1CCCCN2[C@H](CO)[C@H](c3ccc(-c4cccc(F)c4)cc3)[C@H]2C1	-6.38 (active)
OC[C@@H]1[C@H](c2ccc(Br)cc2)[C@@H]2CN(Cc3ccccn3)CCCCN12	0.871 (inactive)
CN(C)CC#Cc1ccc([C@H]2[C@H]3CN(S(=O)(=O)c4ccccc4F)CCCCN3[C@H]2CO)cc1	1.11 (inactive)
COc1ccc(-c2ccc([C@@H]3[C@@H](C#N)N(C(=O)C4CCC4)[C@@H]3CO)cc2)cc1	4.33 (inactive)
O=C(c1cnccn1)N1CC(=O)N2[C@H](C1)[C@@H](c1ccc(C#CC3CCCCC3)cc1)[C@@H]2CO	4.43 (inactive)
O=C(C1CCCC1)N1CC(=O)N2[C@H](CO)[C@H](c3ccc(Br)cc3)[C@@H]2C1	1.85 (inactive)
O=C(c1ccncc1)N1CC(=O)N2[C@H](CO)[C@H](c3ccc(-c4ccccc4F)cc3)[C@@H]2C1	0.944 (inactive)
N#C[C@H]1[C@H](c2ccccc2-c2ccc(F)cc2)[C@H](CO)N1C(=O)Cc1ccncc1	2.04 (inactive)
COc1ccc(C#Cc2ccc([C@@H]3[C@@H](CO)N4CCCCN(C(=O)c5ccncc5)C[C@@H]34)cc2)cc1	-0.38 (inactive)
CCCNC(=O)N1[C@H](CO)[C@@H](c2ccc(-c3ccc(C(=O)N(C)C)cc3)cc2)[C@@H]1C#N	-1.53 (inactive)
CCCC#Cc1ccc([C@@H]2[C@@H](CO)N3C(=O)CN(C(=O)c4ccncc4)C[C@@H]23)cc1	1.2 (inactive)
COc1ccc(C#Cc2ccc([C@H]3[C@H]4CN(C(=O)c5cccnc5)CC(=O)N4[C@H]3CO)cc2)cc1	-0.5 (inactive)
CCCC#Cc1ccc([C@H]2[C@H](CO)N3CCCCN(C(=O)c4ccc5c(c4)OCO5)C[C@@H]23)cc1	1.25 (inactive)
O=C(c1cccnc1)N1CC(=O)N2[C@H](CO)[C@@H](c3ccc(-c4ccc(F)cc4)cc3)[C@@H]2C1	-1.03 (inactive)

SMILES	z-score
COc1cccc(C(=O)Nc2ccc3c(c2)C(=O)N(C)[C@H]2CC[C@@H](CC(=O)N[C@H](C)c4ccccc4)O[C@H]2CO3)c1	-4.24 (active)
O=C1CCCCn2nncc2COC[C@@H](Cc2ccccc2)N1	0.104 (inactive)
C[C@@H]1CN([C@H](C)CO)C(=O)c2c(c3ccccc3n2C)-c2ccccc2CO[C@H]1CN(C)C(=O)[C@@H](Cc1ccccc1)N(C)C	-1.45 (inactive)
COc1ccccc1C#Cc1ccc([C@@H]2[C@H](CO)N3CCCCN(CCC(F)(F)F)C[C@@H]23)cc1	-8.07 (active)
N#C[C@@H]1[C@@H](c2ccccc2)[C@@H](CO)N1C(=O)Cc1ccccc1	0.975 (inactive)
CCCC#Cc1ccc([C@H]2[C@@H](CO)N3C(=O)CN(C(=O)c4ccncc4)C[C@@H]23)cc1	3.16 (inactive)
COc1ccccc1-c1ccc([C@@H]2[C@@H](CO)N3CCCCN(S(=O)(=O)c4cn(C)cn4)C[C@H]23)cc1	-2.23 (inactive)
OC[C@@H]1[C@H](c2ccc(C#Cc3ccccc3)cc2)[C@@H]2CN(Cc3cncnc3)CCCCN12	-3.14 (active)
CCC(=O)N1[C@@H](CO)[C@H](c2ccc(-c3cccc(F)c3)cc2)[C@@H]1CNC(C)=O	2.2 (inactive)
COc1ccc2c3c([nH]c2c1)[C@@H](CO)N(Cc1ccncc1)CC31CN(C(=O)CN(C)C)C1	-0.567 (inactive)
COCC(=O)N1CCCCN2[C@H](CO)[C@H](c3ccc(-c4ccc(OC)cc4)cc3)[C@H]2C1	-1.33 (inactive)
OC[C@@H]1[C@@H](c2ccc(-c3ccccc3F)cc2)[C@@H]2CN(Cc3cncnc3)CCCCN12	-0.419 (inactive)
O=C(Cc1cccnc1)N1CC(=O)N2[C@H](CO)[C@@H](c3ccc(/C=C/c4ccccc4)cc3)[C@H]2C1	-1.1 (inactive)
CC(=O)NC[C@H]1[C@H](c2ccccc2)[C@@H](CO)N1C(=O)Cc1cccnc1	5.37 (inactive)
O=C(c1ccc(F)cc1)N1CC(=O)N2[C@H](CO)[C@H](c3ccc(-c4ccccc4F)cc3)[C@@H]2C1	0.797 (inactive)
O=C(C1CCCCC1)N1CC(=O)N2[C@H](CO)[C@@H](c3ccc(-c4ccccc4F)cc3)[C@@H]2C1	-3.81 (active)
CN(C)C(=O)c1cccc(-c2ccc([C@H]3[C@H](CO)N4C(=O)CN(C(=O)C5CCCCC5)C[C@@H]34)cc2)c1	1.54 (inactive)
O=C(CN1CCOCC1)N1CCCCN2[C@@H](CO)[C@H](c3ccc(/C=C/c4ccccc4)cc3)[C@@H]2C1	-4.3 (active)
COCC(=O)Nc1ccc2c(c1)OC[C@@H](C)N(Cc1ccccc1C(=O)O)C[C@@H](C)[C@H](OC)CN(C)C2=O	1.82 (inactive)
COc1ccccc1NC(=O)N1[C@@H]2CNC[C@H]1C2c1ccc(-c2ccccc2C)cc1 (stereo not given in full)	-4.4 (active)
Cc1ccccc1S(=O)(=O)N1C[C@H](O)COC[C@H]2O[C@H](CC(=O)N3CCCCC3)CC[C@@H]21	-0.576 (inactive)
O=C(C1CCCCC1)N1CC(=O)N2[C@H](CO)[C@H](c3ccc(Br)cc3)[C@H]2C1	2.21 (inactive)
